Hit rate of the full screen: of about 39,000 compounds, about 220 (0.56%) showed activity. This is one part of a sample in which actives are shown more often than they occur. A number with no mark means an inactive call.
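Note: Wild-type cells incubated without shaking, value is the mean of two biological replicates.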

In the test the test system is Escherichia coli K-12 BW25113. Nature of the test: relative growth (OD600 normalised to plate interquartile mean) (fraction); higher = less growth inhibition, active = 0.2 or less. The following applies: 50 µM; LB; incubation time: overnight (16-24 h).
As for `COCC(=O)Nc1ccc2c(c1)C(=O)N(C)C[C@@H](OC)[C@H](C)CN(Cc1ccccc1C(=O)O)[C@H](C)CO2`, the relative growth was 1.02.
Then `C[C@@H]1CCCCO[C@@H](CN(C)C(=O)C2CCCCC2)[C@H](C)CN([C@@H](C)CO)C(=O)c2cc(NS(=O)(=O)c3ccccc3)ccc2O1`, with 1.02; and `CC[C@H](C)[C@H](N)C1=N[C@H](C(=O)N[C@@H](CC(C)C)C(=O)N[C@@H]2CCC(=O)[O][Zn][O]C(=O)C[C@H]3NC(=O)[C@H](Cc4c[nH]cn4)NC(=O)[C@@H](Cc4ccccc4)NC(=O)[C@H]([C@@H](C)CC)NC(=O)[C@@H](CCCN)NC(=O)[C@H](CCCCNC(=O)[C@H](CC(N)=O)NC3=O)NC(=O)[C@H]([C@@H](C)CC)NC2=O)CS1`, with 0.696.
The figure for `C[C@@H]1CN([C@@H](C)CO)C(=O)c2cc(NS(=O)(=O)c3cn(C)cn3)ccc2O[C@H]1CN(C)S(C)(=O)=O` is 1.02; for `C[C@@H]1CCCCO[C@H](CN(C)C(=O)Nc2ccc(F)cc2)[C@@H](C)CN([C@H](C)CO)C(=O)c2cc(NC(=O)c3ccccc3)ccc2O1` it is 1.04; for `COCC#Cc1ccc2c(c1)O[C@H](CN(C)C(=O)C1CCOCC1)[C@H](C)CN([C@@H](C)CO)S2(=O)=O` it is 1.01.
For the compound `C[C@H]1CN([C@@H](C)CO)C(=O)Cc2cc(NC(=O)Cc3ccccc3)ccc2O[C@@H]1CN(C)S(=O)(=O)c1ccccc1`, the relative growth is 0.993.
The figure for `C[C@H](CO)N1C[C@H](C)[C@@H](CN(C)S(C)(=O)=O)Oc2c(NC(=O)Nc3ccc4c(c3)OCO4)cccc2C1=O` is 0.991; for `C[C@@H]1CN([C@H](C)CO)C(=O)c2cc(NC(=O)Nc3ccc(F)cc3)ccc2O[C@@H](C)CCCCO[C@H]1CN(C)C(=O)C1CCCCC1` it is 1.01.
On to `C[C@H]1CN([C@@H](C)CO)C(=O)c2cc(-c3ccncc3)cnc2O[C@H]1CN(C)S(=O)(=O)c1ccccc1`, for which the relative growth was 1.01.
Then `Cc1ccc(S(=O)(=O)N[C@H]2CC[C@H](CC(=O)N3CCC(Cc4ccccc4)CC3)O[C@H]2CO)cc1`, with 1.02; and `O=[N+]([O-])c1ccc(O)c2ncccc12`, with 0.0542 (active); and `COC1C(OC(N)=O)C(O)C(Oc2ccc3c([O-])c(NC(=O)c4ccc(O)c(CC=C(C)C)c4)c(=O)oc3c2C)OC1(C)C.[Na+]` (stereo not drawn), with 0.701.
The figure for `NCC1OC(OC2C(N)CC(N)C(O)C2OC2OC(CO)C(O)C2O)C(N)C(O)C1O.O=S(=O)(O)O` (stereo not drawn) is 0.78; for `C[C@H]1CCCCO[C@H](CN(C)C(=O)Cc2ccccc2)[C@@H](C)CN([C@@H](C)CO)C(=O)c2cc(NC(=O)c3ccccc3)ccc2O1` it is 1.03; for `C[C@H]1CN([C@@H](C)CO)C(=O)c2cccc(NS(=O)(=O)c3ccccc3)c2O[C@H]1CN(C)S(C)(=O)=O` it is 0.967.
The figure for `Cc1noc(C)c1NC(=O)N(C)C[C@H]1Oc2c(NC(=O)C3CC3)cccc2C(=O)N([C@H](C)CO)C[C@@H]1C` is 1; for `O=C([O-])CCC(=O)OCC(NC(=O)C(Cl)Cl)C(O)c1ccc([N+](=O)[O-])cc1.[Na+]` (stereo not drawn) it is 0.0517 (active); for `CC(N)O.Cc1cc(CC(C)CC(C)(C)C)n(O)c(=O)c1` (stereo not drawn) it is 0.0449 (active).
With `CN(C)CCOC(c1ccccc1)c1ccccc1.Cl`, the relative growth was 1.12.
The figure for `CON=C1CN(c2nc3c(cc2F)c(=O)c(C(=O)O)cn3C2CC2)CC1CN.CS(=O)(=O)O` (stereo not drawn) is 0.0419 (active); for `COc1ccc(NC(=O)N(C)C[C@@H]2Oc3c(NC(=O)CCCCCC(=O)Nc4ccccc4N)cccc3C(=O)N([C@H](C)CO)C[C@H]2C)cc1` it is 1.01; for `CCCCCc1ccccn1` it is 0.974.
Regarding `C[C@@H]1CN([C@@H](C)CO)C(=O)c2cc(-c3cccc(C(=O)N(C)C)c3)cnc2O[C@H]1CN(C)S(=O)(=O)c1ccccc1`, the relative growth was 1.01.
The figure for `C[C@@H]1CN([C@@H](C)CO)C(=O)c2cc(NC(=O)Nc3ccc(C(F)(F)F)cc3)ccc2O[C@@H]1CN(C)S(=O)(=O)c1ccc(Cl)cc1` is 1.04; for `Cc1noc(C)c1NC(=O)Nc1ccc2c(c1)C(=O)N([C@H](C)CO)C[C@@H](C)[C@@H](CN(C)C(=O)NC1CCCCC1)OCCCC[C@H](C)O2` it is 1.02; for `CN(C)CCC=C1c2ccccc2COc2ccc(CC(=O)O)cc21.Cl` it is 0.0442 (active).
Turning to `Cc1nnc(SCC2=C(C(=O)O)N3C(=O)[C@@H](N)[C@H]3SC2)s1`, the relative growth was 1.
For `COc1cccc(S(=O)(=O)Nc2ccc3c(c2)OC[C@H](C)N(C(=O)Cc2cccnc2)C[C@H](C)[C@H](OC)CN(C)C3=O)c1`, the relative growth is 0.963.
The figure for `COc1ccc(S(=O)(=O)N(C)C[C@@H]2Oc3ncc(C#Cc4ccc(OC)c(OC)c4)cc3C(=O)N([C@H](C)CO)C[C@@H]2C)cc1` is 0.91; for `CON=C(C(=O)N[C@@H]1C(=O)N2C(C(=O)OCOC(=O)C(C)(C)C)=C(C=Cc3scnc3C)CS[C@H]12)c1csc(N)n1` it is 0.0386 (active).
Take `CS(=O)(=O)Nc1cccc(C2=NN(c3nc(-c4ccccc4)c4cc(Cl)ccc4n3)[C@H](c3ccco3)C2)c1`: the relative growth is 1.
Turning to `C[C@H](CO)N1C[C@H](C)[C@@H](CN(C)C(=O)Nc2cccc3ccccc23)OCCCC[C@H](C)Oc2ccc(NS(C)(=O)=O)cc2C1=O`, the relative growth is 1.01.
The figure for `CN(C)[C@@H]1C(=O)[C@@H](C(=O)NCNCCCC[C@H](N)C(=O)O)C(=O)[C@@]2(O)C(=O)[C@@H]3C(=O)c4c(O)cccc4[C@@](C)(O)[C@H]3C[C@@H]12` is 0.977; for `Cc1ccc(S(=O)(=O)Nc2ccc3c(c2)C(=O)N([C@@H](C)CO)C[C@@H](C)[C@H](CN(C)C(=O)CCC(F)(F)F)OCCCC[C@H](C)O3)cc1` it is 0.979.
For the compound `CCCC[P+](CCCC)(CCCC)Cc1ccc(NC(=O)[C@H](Cc2ccc3ccccc3c2)N/C(=N/C2CCCCC2)NC2CCCCC2)cc1`, the relative growth was 0.0326 (active).
As to `COC(=O)[C@H](Cc1ccc(N=[N+]=[N-])cc1)N1CC2=C[C@@H](C3CC3)n3c(=O)n(C)c(=O)n3[C@H]2[C@@H]1[C@@H](O)Cc1ccccc1`, the relative growth was 0.989.
`Oc1c(Cl)cc(Cl)cc1Sc1cc(Cl)cc(Cl)c1O`: the relative growth is 0.202.

For the origin of these results see the supplement of paper PMC9446081.
